Screening data (PubChem BioAssay)
In the library only some 3.1% were active in any assay of this set; here they are far more common.
VDR inhibitor – Inhibitors of the vitamin D receptor (VDR): qHTS | VDR-SRC2-3 peptide fluorescence polarization, 2 h | Potency, µM, inactives show max response, negative = inhibition, hits mostly inhibitors | actives 0.93% (n = 400,000) | AID 504847, 2011; further: potency means the concentration at half of the fitted maximal effect; on the % scale 0 is the no-effect control and ±100 the full control effect
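Signal is fluorescence polarization, reporting how far test compounds block the interaction of VDR with the SRC2-3 coregulator peptide after a 2 h room-temperature incubation.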
Vif-A3F inh – qHTS for Inhibitors of Vif-A3F Interactions: qHTS; HeLa A3F-eYFP + Vif (tagged APOBEC3F with the HIV-1 protein that degrades it), YFP fluorescence increase; Potency, µM (titrated, usually from 46.1 µM), for inactives: at the top dose activity, negative = active; actives 0.2% (n = 390,000); AID 602313, 2012; further: potency means the concentration at half of the fitted maximal effect; % of control where 0% means no effect; nearly all actives have a fitted effect of over 65% in size
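HeLa cells stably expressing A3F-eYFP plus Vif, plated and incubated overnight at 37 deg C, then exposed to compounds overnight at 37 deg C. Blocked degradation read as raised yellow fluorescence (Ex 488/Em 500-530).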
TSHR antag – Antagonists of the Thyroid Stimulating Hormone Receptor: HTS campaign. Thyrotropin receptor (Homo sapiens), P16473. TSHR-expressing cells, TSH-stimulated cAMP HTRF, 2 h; stronger effect = lower value. activity change, negative = inhibition, % at 11.5 µM. actives 0.2% (n = 330,000);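 active means activity change below a set negative limit, meaning inhibition stronger than a set level, cut at about -70% in these data; inconclusive means activity change between two set negative limits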; further: on the % scale 0 is the no-effect control and ±100 the full control effect
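TSHR-expressing cells, 200/well, pre-treated with compound, then stimulated with EC80 TSH (4nM final) for 2 hours at 37 deg C. cAMP measured by competitive HTRF: anti-cAMP cryptate antibody in lysis buffer plus cAMP-d2, read after 30 minutes at room temperature.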
PLK1 PBD inh – qHTS for Inhibitors of PLK1-PDB (polo-like kinase 1 - polo-box domain): Primary Screen; Serine/threonine-protein kinase PLK1 (Homo sapiens), P53350; Plk1 PBD binding of FITC phosphopeptide, fluorescence polarization; Potency, µM, for inactives: max response, negative = inhibition, hits mostly inhibitors; actives 2.8% (n = 360,000); further: potency means the concentration at half of the fitted maximal effect; series mostly up to about 57 µM; on the % scale 0 is the no-effect control and ±100 the full control effect; nearly all actives have a fitted effect of over 65% in size
Vif-APOBEC3G blk – qHTS for Inhibitors of Vif-A3G Interactions: qHTS; DNA dC->dU-editing enzyme APOBEC-3G (Homo sapiens), Q9HC16; HeLa A3G-eYFP + Vif (tagged APOBEC3G with the HIV-1 protein that degrades it), YFP fluorescence, overnight; Potency, µM (top dose mostly 46.1 µM), for the others: top-dose activity, negative = active, usual class: inhibitors; actives 0.076% (n = 410,000); AID 602310, 2012; further: potency means the concentration at half of the fitted maximal effect; on the % scale 0 is the no-effect control and ±100 the full control effect; nearly all actives have a fitted effect of over 60% in size
Target sequence (Q9HC16 whole entry, looked up): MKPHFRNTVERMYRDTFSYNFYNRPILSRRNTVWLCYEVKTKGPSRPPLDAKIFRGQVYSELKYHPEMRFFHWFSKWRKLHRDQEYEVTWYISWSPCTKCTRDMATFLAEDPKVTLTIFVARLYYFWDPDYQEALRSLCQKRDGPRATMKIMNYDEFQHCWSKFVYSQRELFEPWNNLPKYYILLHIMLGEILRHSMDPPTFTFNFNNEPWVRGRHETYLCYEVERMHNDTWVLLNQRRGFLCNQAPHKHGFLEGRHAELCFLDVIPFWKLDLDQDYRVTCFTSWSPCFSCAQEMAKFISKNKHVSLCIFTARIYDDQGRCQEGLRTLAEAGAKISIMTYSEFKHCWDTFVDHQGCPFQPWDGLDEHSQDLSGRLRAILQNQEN
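Read-out is eYFP fluorescence (Ex 488/Em 500-530) from Vif-expressing HeLa A3G-eYFP cells; more signal means A3G escaped Vif-mediated degradation. Cells plated overnight, compound pinned in, incubated overnight at 37 deg C.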
* hit, by the source's call; ? = inconclusive; / = no result given; ! = not confirmed by another sample. Unless noted, the call rests on the fitted dose curve; in most records, active means well fitted curve in the direction sought with a large enough effect; inconclusive means small, poorly fitted or top-dose-only effect, or another doubt; inactive means no such curve, though single readings can be large; an effect the other way counts as inactive or inconclusive.

SMILES | VDR inhibitor | Vif-A3F inh | TSHR antag | PLK1 PBD inh | Vif-APOBEC3G blk
Cc1ccc(S(=O)(=O)Cc2ccc(C(=O)O)o2)cc1 | -15% | -6% | -5 | 19µM* | 1%
O=C1CCN(CCc2ccccc2)CCN1C(CSc1ccc(Br)cc1)Cc1ccccc1 (stereo not drawn) | -7% | / | / | / | -1%
CSc1n[nH]c2nc3c(c(=O)n12)C1(CCCC1)Cc1ccccc1-3 | -3% | 2% | 3 | ? | -6%
CCn1nc(C(=O)OCC(=O)Nc2nc(-c3ccc(OC)cc3)cs2)c2ccccc2c1=O | -6% | 0% | -25 | 27µM* | 2%
Cc1c(C)n(CC(O)CSc2ccccc2)c2ccccc12 (stereo not drawn) | / | / | / | 2.4µM* | /
O=C(NCCc1cccc(F)c1)C1CCN(S(=O)(=O)c2ccc(F)cc2)CC1 | -2% | 14% | -20 | -2% | -4%
COc1ccccc1CNc1nc(C)c(C(C)=O)s1 | -5% | -5% | -5 | 15µM* | 0%
CC(C)C(=O)NN(C(=O)C(C)C)c1nc2ccccc2s1 | 16% | -1% | -2 | 0% | -6%
Nc1ccccc1C(=O)NCc1ccccc1 | ? | 11% | 20 | 3.8µM* | 0%
COc1ccc2[nH]c(CCc3nc4c(OC)c(OC)ccc4[nH]3)nc2c1OC | / | / | / | / | 0%
C=C(C(C)=O)C(O)c1cccc(Br)c1 (stereo not drawn) | -5% | / | / | / | /
COc1cc(-c2ccc(-[n+]3nc(-c4ccccc4)nn3-c3ccc([N+](=O)[O-])cc3)c(OC)c2)ccc1-[n+]1nc(-c2ccccc2)nn1-c1ccc([N+](=O)[O-])cc1 | 1% | / | / | / | /
Cc1oc(-c2ccccc2F)nc1CSCC(=O)NC1CC1 | ? | 1% | -2 | 27µM* | 0%
Cn1cc([N+](=O)[O-])c(C(=O)Nc2sc3c(c2C#N)CCC3)n1 | -9% | -3% | -2 | -2% | ?
CCn1c(N)c(C(=O)NCCCOC)sc1=S | ? | 6% | 2 | 21µM* | 1%
CS(=O)(=O)c1ncc(Cl)c(C(=O)N2CCN(c3cccc(Cl)c3)CC2)n1 | ? | 8% | / | / | -12%
COc1cc(C(=S)N2CCN(C(c3ccccc3)c3ccccc3)CC2)cc(OC)c1O | ? | -14% | -15 | 13µM* | 2%
CCN(CC)S(=O)(=O)c1ccc(NN)nc1 | ? | -36% | -8 | 24µM* | -1%
O=C(NCCNC(=O)c1ccccc1)c1ccccc1 | -8% | 2% | 5 | 4% | 1%
CN1C/C(=C\c2ccc(N3CCOCC3)cc2)C(=O)/C(=C/c2ccc(N3CCOCC3)cc2)C1 | ? | 25µM* | 9 | 30% | ?
COc1cccc(COCCN2CCN(S(=O)(=O)c3ccccc3)CCC2=O)c1 | -3% | / | / | / | 1%
COc1cccc(C(c2c(C)[nH]n(-c3ccccc3)c2=O)c2c(C)[nH]n(-c3ccccc3)c2=O)c1OC | ? | -18% | 7 | 12µM* | -11%
COc1ccccc1CNC(=O)CCc1nnc2ccc(NCCCN3CCCC3=O)nn12 | -9% | -10% | -2 | 21µM* | 0%
CC(c1ccccc1)N1C(=O)c2ccc(C(=O)Nc3ccc(Br)cc3C(=O)O)cc2C1=O (stereo not drawn) | ? | 2% | 12 | 24µM* | -4%
COc1ccc(CN2[C@@H](CC(=O)O)c3ccc(/C=C/C(=O)O)cc3S2(=O)=O)cc1 | / | / | / | / | 1%
SMILES | VDR inhibitor | Vif-A3F inh | TSHR antag | PLK1 PBD inh | Vif-APOBEC3G blk
CCOC(=O)c1sc(N2C(=O)c3oc4ccc(F)cc4c(=O)c3C2c2ccc(C)cc2)nc1C (stereo not drawn) | / | / | / | / | -5%
CC(=O)OC/C=C(C)/C=C/C=C(C)/C=C/C1=C(C)CCCC1(C)C | 40µM*! | / | / | / | /
COC(=O)c1ccccc1CSc1nsc(/C=C/N(C)C)c1C#N | ? | ? | -8 | 9.5µM* | -12%
CN(CC(=O)Nc1cccc(Cl)c1)S(=O)(=O)c1ccc2c(c1)n(C)c(=O)c(=O)n2C | 79µM* | -1% | 8 | -8% | 1%
O=C(Nc1ccc(F)cc1F)c1cccnc1 | -20% | / | 6 | 27µM* | -1%
O=C(NCc1cccc(F)c1)c1cccc2c1C(=O)c1ccc(N3CCC(Cc4ccccc4)CC3)cc1S2(=O)=O | -11% | 32µM* | 7 | ? | 11µM*
COC(=O)c1c(N)sc(C(=O)N2CCOCC2)c1C | 0% | 2% | -4 | -19% | 4%
CC(Oc1cc2oc(=O)c3c(c2cc1Cl)CCC3)C(=O)NCCCN1CCOCC1 (stereo not drawn) | -16% | 1% | -4 | 0% | 1%
COc1cc(OC)c(NC(=O)C(C)n2nc(-c3ccc(C)cc3)c3c(c2=O)CCCC3)cc1Cl (stereo not drawn) | 7% | 7% | / | / | 3%
O=C(O)c1cc(Cl)c2ccccc2c1O | -13% | 1% | -12 | -30% | -8%
COCCn1c(SCc2ccc(F)cc2)nc2c1c(=O)[nH]c(=O)n2C | ? | 3% | 0 | 11µM* | -8%
Cc1cc(C)n2nc(C(=O)NCc3ccccc3)cc2n1 | ? | -5% | 6 | 21µM* | -4%
CCOc1ccc(CNC(=O)Cn2nc(C)c3nn(-c4ccc(Cl)cc4)c(C)c3c2=O)cc1OC | 17% | ? | / | / | -1%
O=C(C=Cc1ccccc1O)c1ccccc1O | ? | 0% | / | ? | -21%
CN(C)c1ccc(/C=N/N2C(=S)SC(C)(C)C2N(O)C(=O)Nc2ccc([N+](=O)[O-])cc2)cc1 (stereo not drawn) | -22% | -8% | -4 | 27µM* | 0%
COc1cc(OC)c(/C=C/c2c3ccccc3cc[n+]2C)c(OC)c1 | / | / | / | / | -4%
CCCC(=O)Nc1sc(C(=O)OC)c(C)c1C(N)=O | -17% | -1% | -3 | 21µM* | -2%
Cc1cc(C)c(Nc2n[nH]c(=S)s2)cc1C | / | 1% | / | 27µM* | -1%
CSCC[C@H](NC(=O)[C@H](CC(C)C)NC(=O)CCNC(=O)[C@@H](NC(=O)[C@H](Cc1ccccc1)NC(=O)[C@H](CO)NC(=O)[C@@H](N)CC(=O)O)C(C)C)C(N)=O | -1% | / | / | / | /
O=C(/C=C/c1ccccc1)c1ccccn1 | 40µM* | -20% | 12 | -14% | -10%
COc1ccc(CNc2ncncc2-c2cccc(NS(C)(=O)=O)c2)c(OC)c1 | -10% | / | / | / | /
O=C(O)c1ccc(N/N=C/c2ccc(-c3ccc(Cl)cc3Cl)o2)cc1 | -1% | ? | -23 | 24µM* | -28%
CC(=O)c1cccc(NS(=O)(=O)c2ccc(N/C=C/C(=O)c3ccc(F)cc3)cc2)c1 | -7% | 9% | -73* | 0% | 0%
CC1=C(C#N)c2nc(N)c(C#N)c(C)c2/C1=C\c1ccc(C)cc1 | / | / | 43 | / | /
